# According to PubChem BioAssay:
# Several values for one entry are separate records, joined by “and”; a condition that tells them apart may be missing. Identical values can stand only once. Activity calls are given as the source filed them. Rule as the data show it, unless noted: active = parasite load remaining mostly below about 12% (no sharp cut-off); inactive = mostly above about 10%.
# Tests used:
# [1] = P. berghei load reduction in hepatocytes – cell-based, HepG2, luciferase luminescence, HepG2 viability, primary screen (AID 624349);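 also: 100% = mean of DMSO negative control wells on the same plate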; details: P. berghei liver stage in HepG2, luciferase luminescence, concentration not given here; parasite load remaining: stronger effect = lower value; viability: measured here: HepG2 viability without parasites
# [2] = Wnt pathway potentiators raising nuclear beta-catenin – imaging, WNT3A-conditioned medium, mouse C2C12, NPC library, primary screen (AID 1117326; in the data active = nuclear beta-catenin stimulation mostly above about 4.2%, no sharp cut-off; inactive = mostly below about 10%; also: reference of the scale not given here); details: stronger effect = higher value
# [3] = stimulators of insulin release from INS-1E, primary screen, cell-based, 5 mM glucose, NPC library (AID 1117329;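 active = compound raises insulin release from rat beta cells at 5 mM glucose, no numeric limit stated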; also: reference of the scale not given here); details: rat INS-1E insulin secretion, at 10 µM, stronger effect = higher value
# [4] = growth inhibition of GSK3B-pretreated HCT116 cells – cell-based, CellTiter-Glo, 0.2 to 20 µM (AID 1117336;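 active = compounds lowering colon cancer cell viability after pretreatment blocking the GSK3B kinase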); details: HCT116 viability after GSK3B inhibitor, at 20 µM, stronger effect = higher value
# [5] = inhibition of endothelial tube formation, primary screen, imaging, VEGF stimulated, CD31 staining, tube area, NPC library (AID 1117340;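 active = compound that reduces growth-factor-driven endothelial tube area in a mixed cell culture, no cutoff stated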); details: VEGF-stimulated ADSC/ECFC co-culture, at 10 µM, stronger effect = higher value
# [6] = GLP1 release stimulators, primary, NCI-H716, NPC library (AID 1117341;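 active = compound raises GLP1 secretion from the human gut endocrine cells, with no numeric limit stated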; also: reference of the scale not given here); details: NCI-H716 cells, at 10 µM, stronger effect = higher value
# [7] = HCT116 colon cancer cell growth inhibition, primary screen, CellTiter-Glo luminescence, NPC library (AID 1117342;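 active = compounds that lower survival of HCT116 colon cancer cells in the luminescence readout, no numeric limit stated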); details: at 20 µM (top of the series)
# [8] = reduced SW480 viability measured with CellTiter-Glo, NPC library, primary (AID 1117343;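 active = compounds that lower viability of the colon cancer cells in the luminescence readout, with no numeric limit stated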); details: CellTiter-Glo luminescence; at 20 µM (top of the series)
# [9] = NPC library primary testing for decreased DLD-1 cell viability via CellTiter-Glo (AID 1117346;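 active = compounds that lower survival of DLD-1 colon cancer cells in the luminescence readout, no cutoff given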); details: DLD-1 viability, CellTiter-Glo luminescence; at 20 µM (top of the series)
# [10] = biological target: 6-phosphogluconate dehydrogenase, decarboxylating (Homo sapiens) (UniProt P52209); assay: inhibition of human phosphogluconate dehydrogenase – biochemical, recombinant enzyme, NADPH absorbance, primary screen (AID 1159550;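 active = at least 20% inhibition of 6-phosphogluconate dehydrogenase activity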); details: recombinant 6PGD, NADPH absorbance 341 nm; at 10 µM; stronger effect = higher value
# Sequence of 6-phosphogluconate dehydrogenase, decarboxylating (Homo sapiens) (P52209 whole entry, looked up): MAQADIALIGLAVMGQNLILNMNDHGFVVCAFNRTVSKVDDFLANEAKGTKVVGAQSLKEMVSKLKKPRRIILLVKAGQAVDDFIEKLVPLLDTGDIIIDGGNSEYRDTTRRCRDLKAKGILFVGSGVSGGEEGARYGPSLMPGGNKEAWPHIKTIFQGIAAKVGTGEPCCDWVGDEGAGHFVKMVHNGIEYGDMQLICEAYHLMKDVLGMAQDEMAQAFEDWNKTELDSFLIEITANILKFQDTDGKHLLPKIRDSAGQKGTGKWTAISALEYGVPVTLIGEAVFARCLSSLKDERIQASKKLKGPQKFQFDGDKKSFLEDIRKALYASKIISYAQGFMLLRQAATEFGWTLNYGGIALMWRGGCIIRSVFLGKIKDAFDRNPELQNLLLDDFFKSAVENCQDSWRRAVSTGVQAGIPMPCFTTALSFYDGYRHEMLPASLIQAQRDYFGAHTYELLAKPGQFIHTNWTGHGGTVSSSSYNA
SMILES,parasite load remaining [1],viability [1],nuclear beta-catenin stimulation ([2]; at 10 µM),"nuclear beta-catenin stimulation ([2]; stimulation, at 2 µM)",insulin secretion stimulation [3],viability decrease [4],tube area decrease [5],GLP1 secretion stimulation [6],inhibition of viability [7],viability decrease (inhibition) [8],viability decrease (inhibition) [9],inhibition [10]
CCN(CC)CCNC(=O)c1cc(Br)c(N)cc1OC,69.3% (inactive) and 155% (inactive),93.9% and 89.2%,3.8% (inactive),-1%,-0.6% (inactive),-24.9% (inactive),15.9% (inactive),0.5% (inactive),-0.17% (inactive),-9.9% (inactive),-34.1% (inactive),12.4% (inactive)
Cc1cc(CC(=O)O)n(C)c1C(=O)c1ccc(Cl)cc1,103% (inactive) and 101% (inactive) and 54.3% (inactive),94.3% and 67.7% and 106%,-0.6% (inactive),1.7%,2.6% (inactive),-27.2% (inactive),15.1% (inactive),-1.1% (inactive),1.13% (inactive),14.7% (inactive),-17.6% (inactive),-4.85% (inactive)
CC(NCCC(c1ccccc1)c1ccccc1)c1ccccc1 (configuration not stated),-2.42% (inactive) and 196% (inactive) and 56% (inactive),7.6% and 63.1% and 81.9%,27.6% (inactive),-0.2%,4.5% (inactive),99.5% (active),15.4% (inactive),-2.1% (inactive),99.3% (active),102% (active),89% (active),4.5% (inactive)
C[C@]12CCC(=O)C=C1C=C[C@@H]1[C@@H]2CC[C@@]2(C)[C@H]1CC[C@@]21CCC(=O)O1,17.5% (inactive),73%,2.7% (inactive),1.9%,-2.6% (inactive),22.8% (inactive),9% (inactive),3.3% (inactive),33.6% (inactive),60.5% (active),11.5% (inactive),-1.14% (inactive)
COc1cc2c3cc1Oc1cc(ccc1O)C[C@@H]1c4c(cc(OC)c(O)c4Oc4ccc(cc4)C[C@@H]3N(C)CC2)CC[N+]1(C)C,55.9% (inactive) and 65.3% (inactive),118% and 192%,3.1% (inactive),-0.1%,-0.3% (inactive),-3% (inactive),13.9% (inactive),-1.7% (inactive),-1.93% (inactive),5.3% (inactive),-2.9% (inactive),0.384% (inactive)
CCN1CCN(C(=O)N[C@@H](C(=O)N[C@@H]2C(=O)N3C(C(=O)O)=C(CSc4nnnn4C)CS[C@H]23)c2ccc(O)cc2)C(=O)C1=O,48.8% (inactive) and 79.5% (inactive) and 21.1% (inactive),114% and 80.3% and 69%,-0.5% (inactive),-1.5%,1.3% (inactive),6.1% (inactive),-32.8% (inactive),5.2% (inactive),-2.2% (inactive),8.6% (inactive),3.3% (inactive),16.7% (inactive)
Cc1cc(C)nc(NS(=O)(=O)c2ccc(N)cc2)n1,78.5% (inactive) and 292% (inactive) and 25.7% (inactive),96.6% and 70.6% and 93.3%,0.2% (inactive),0.2%,0.4% (inactive),-0.3% (inactive),-24.8% (inactive),1.6% (inactive),-12.6% (inactive),35.5% (inactive),6.75% (inactive),1.62% (inactive)
CCCCCCCCCCCCCCCCOP(=O)([O-])OCC[N+](C)(C)C,146% (inactive) and 43% (inactive),78.6% and 106%,-0.6% (inactive),1.9%,0% (inactive),100% (active),12.2% (inactive),2.7% (inactive),100% (active),120% (active),103% (active),17% (inactive)
CCOC(=O)OC(C)OC(=O)[C@@H]1N2C(=O)[C@@H](NC(=O)[C@H](N)c3ccccc3)[C@H]2SC1(C)C (some centres not stated),83% (inactive) and 78.3% (inactive),104% and 79.2%,1.2% (inactive),2.5%,0.3% (inactive),-28.2% (inactive),5.9% (inactive),-3.1% (inactive),-1.7% (inactive),-35.9% (inactive),-10.2% (inactive),-1.65% (inactive)
CN1C(C)(C)CCCC1(C)C,91.5% (inactive) and 53.1% (inactive),99.3% and 92.2%,1.1% (inactive),0.5%,0.8% (inactive),23.2% (inactive),2.5% (inactive),-2.3% (inactive),-1.5% (inactive),-25.5% (inactive),-10.7% (inactive),2.01% (inactive)
CN(C)c1ccc(C(=C2C=CC(=[N+](C)C)C=C2)c2ccc(N(C)C)cc2)cc1,-0.57% (inactive) and -0.18% (inactive),16.5% and 0%,1% (inactive),28.6%,-0.2% (inactive),104% (active),108% (active),-16% (inactive),103% (active),146% (active),106% (active),5.37% (inactive)
CC1(C)O[C@@H]2C[C@H]3[C@@H]4CCC5=CC(=O)CC[C@]5(C)[C@@]4(F)[C@@H](O)C[C@]3(C)[C@]2(C(=O)CCl)O1,116% (inactive),97.4%,-0.6% (inactive),0.3%,-0.7% (inactive),-39% (inactive),10.2% (inactive),-1.7% (inactive),-4.27% (inactive),9.4% (inactive),-22.2% (inactive),12.4% (inactive)
COC(=O)N/N=C/c1c[n+]([O-])c2ccccc2[n+]1[O-],174% (inactive) and 86.3% (inactive) and 64.3% (inactive),93.9% and 108% and 125%,1.7% (inactive),5.8%,1.9% (inactive),18.7% (inactive),22.2% (inactive),5.7% (inactive),-3% (inactive),-10.2% (inactive),-4.9% (inactive),11.2% (inactive)
CC(N)C(=O)OC(C)(C)Cc1ccc(Cl)cc1 (configuration not stated),159% (inactive),87.1%,8% (inactive),3.3%,4.8% (inactive),7.1% (inactive),-6.7% (inactive),5.8% (inactive),50% (active),13.1% (inactive),20.6% (inactive),-7.62% (inactive)
Oc1c(Br)cc(Br)c2cccnc12,81.4% (inactive),68.8%,4.7% (inactive),0.1%,2.4% (inactive),113% (active),108% (active),4.3% (inactive),96.7% (active),153% (active),99.7% (active),4.35% (inactive)
COc1ccnc(CS(=O)c2nc3ccc(OC(F)F)cc3[nH]2)c1OC (configuration not stated),154% (inactive) and 46.8% (inactive) and 36.5% (inactive),91.7% and 94.9% and 116%,-0.4% (inactive),1.1%,1.2% (inactive),20.6% (inactive),-16.8% (inactive),-0.9% (inactive),5.27% (inactive),-0.2% (inactive),-5.4% (inactive),11.1% (inactive)
O=C1OC(c2ccc(O)cc2)(c2ccc(O)cc2)c2ccccc21,95% (inactive) and 84.8% (inactive),73.9% and 95.1%,1.3% (inactive),0%,11.5% (inactive),31.1% (inactive),14.1% (inactive),11.8% (inactive),12% (inactive),80.7% (active),43.5% (inactive),-2.11% (inactive)
CO/N=C1\CN(c2nc3c(cc2F)c(=O)c(C(=O)O)cn3C2CC2)CC1CN (configuration not stated),155% (inactive) and 46.4% (inactive),85.7% and 106%,4.1% (inactive),3.4%,3% (inactive),-23.6% (inactive),-6.9% (inactive),1.1% (inactive),-15% (inactive),-14.7% (inactive),-7.2% (inactive),2.88% (inactive)
CCN(CC)CCOc1ccc(/C(=C(\Cl)c2ccccc2)c2ccccc2)cc1,16% (inactive) and 5.06% (inactive),73.6% and 90.4%,40.9% (active),12.4%,3.6% (inactive),102% (active),110% (active),22.8% (active),102% (active),124% (active),103% (active),-19.7% (inactive)
CC(=O)NCCCCCC(=O)O,132% (inactive),98.6%,0.2% (inactive),0.7%,1.2% (inactive),-17.4% (inactive),-4.2% (inactive),-0.1% (inactive),-1.55% (inactive),24.9% (inactive),-11.9% (inactive),-3.52% (inactive)
CC(=O)OCC(=O)[C@@]1(O)[C@H](C)C[C@H]2[C@@H]3CCC4=CC(=O)C=C[C@]4(C)[C@@]3(F)[C@@H](O)C[C@@]21C,64% (inactive) and 76.2% (inactive),116% and 94.5%,-1.1% (inactive),-2.1%,0.55% (inactive),10.3% (inactive),-13.1% (inactive),4% (inactive),7.2% (inactive),32.2% (inactive),-4.9% (inactive),-7.66% (inactive)
